This passage reports activation results from PubChem BioAssay AID560 (The Scripps Research Institute Molecular Screening Center, 2006).

The campaign covered roughly 65,000 compounds. About 980 (1.5%) were called active. Shown is part of a subset that was picked to be rich in actives. Unmarked numbers belong to inactive results.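 The calls were made as follows: active = activation above the mean of all tested compounds plus 3 SD (cut at about 49% in these data); inactive = the rest.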

Sequence of Nuclear receptor ROR-alpha (Homo sapiens) (P35398 whole entry, looked up, the tested form may be a part): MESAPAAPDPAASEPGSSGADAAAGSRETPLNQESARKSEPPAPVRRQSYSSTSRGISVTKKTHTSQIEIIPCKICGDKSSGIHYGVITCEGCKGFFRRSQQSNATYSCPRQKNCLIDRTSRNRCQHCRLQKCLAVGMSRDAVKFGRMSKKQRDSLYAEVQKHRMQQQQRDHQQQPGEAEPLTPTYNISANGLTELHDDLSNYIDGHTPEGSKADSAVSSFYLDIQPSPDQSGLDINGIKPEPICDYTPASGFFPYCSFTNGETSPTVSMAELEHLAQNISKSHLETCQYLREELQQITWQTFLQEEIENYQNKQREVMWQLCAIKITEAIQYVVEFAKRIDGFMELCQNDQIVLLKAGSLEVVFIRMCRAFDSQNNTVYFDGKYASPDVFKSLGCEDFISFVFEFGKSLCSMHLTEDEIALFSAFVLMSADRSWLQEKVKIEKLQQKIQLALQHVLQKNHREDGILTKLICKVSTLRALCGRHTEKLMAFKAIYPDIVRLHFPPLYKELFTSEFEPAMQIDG

This experiment concerns the target Nuclear receptor ROR-alpha (Homo sapiens) (UniProt P35398). Description: activators of orphan receptor RORA, primary screen, cell-based, luminescence (AID 560).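 Also: 0% = DMSO-treated RORA cells and 100% = added signal equal to DMSO minus mock-transfected cells.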 The conditions noted are these: CHO-K1 Gal4-RORA LBD luciferase reporter, at 10 µM, stronger effect = higher value, percent increase over mock-subtracted basal signal.
As to `Cn1c(=NC(=O)C2CC2)sc2cc(F)cc(F)c21`, the activation was 27.7%.

Consider `CC(=O)Nc1cccc(NC(=O)c2c(-c3ccccc3)noc2C)c1`, for which the activation was -6.7%.

Turning to `CCCCOc1ccc(-c2ncc(C(=O)OCC)c(N)n2)cc1`, the activation is 59.3% (active).

`COc1ccc(O)c(C(=O)c2cnc3onc(C(C)C)c3c2)c1`: the activation was 12.5%.

For the compound `Clc1ccc(Nc2nc(-c3cccs3)cs2)nc1`, the activation was 41.7%.

Take `O=c1[nH][nH]c(=O)c2cc(N3CCCC3)ccc12`: the activation was 1.1%.

`Cc1ccc(-c2noc(CN3CCN(Cc4ccccc4)CC3)n2)cc1`: the activation is -1.1%.

For `Cc1cc(C)c2c(c1)cc(C)c1nnc(SCC(=O)Nc3cc(C)on3)n12`, the activation was 44.5%.

Regarding `COc1ccc(OC)c2c1sc(=NC(=O)CN1C(=O)CCC1=O)n2C`, the activation is -2.8%.

As to `COc1ccc(Nc2oc(-c3ccccc3Cl)nc2C#N)cc1`, the activation is 98.6% (active).

Take `COc1ccc2oc(=O)c(C(=O)N3CCCc4ccccc43)cc2c1`: the activation was -10.5%.

Turning to `CCn1cc(NC(=O)Nc2ccc(OC)c(OC)c2)c(C(N)=O)n1`, the activation was 4.9%.

On to `O=C(Nc1nncs1)c1ccccc1NS(=O)(=O)c1cccs1`, for which the activation was 2.5%.

In the case of `CC(C)C(=O)Nc1cccc(C(=O)Nc2ccc3c(c2)OCO3)c1`, the activation is 31.6%.

On to `Cc1ccsc1-c1nc(CSCC(=O)NCCN2CCCC2)c(C)o1`, for which the activation was 4.3%.

On to `COc1ccc(-c2noc(-c3cccc(OC)c3OC)n2)cc1OC`, for which the activation is 89.8% (active).

Consider `O=C(CN1C(=O)COc2ccccc21)NCCN1CCc2ccccc2C1`, for which the activation is 20.9%.

Turning to `COc1cc(C(=O)Nc2nccs2)cc(OC)c1OC`, the activation is -15.9%.

For the compound `COc1cccc(CNC(=O)C2CCN(S(=O)(=O)c3cccc4cccnc34)CC2)c1`, the activation was -6.7%.

`CN(C)c1ccc(CNC23CN4CN(CN(C4)C2)C3)cc1`: the activation is -19.1%.

Take `CC(C)c1ccc(NC(=O)NC2CCCCC2)cc1`: the activation is 85.1% (active).

Consider `COc1ccc(-n2ncc3c(N4CCCc5ccccc54)ncnc32)cc1`, for which the activation was 50.2% (active).

In the case of `Cc1ccc(NC(=O)CN2CCC3(O)CCCCC3C2c2ccc3c(c2)OCO3)c(C)c1` (stereo unspecified), the activation was 11.9%.

As for `CCOC(=O)c1csc(NC(=O)c2ccc(S(=O)(=O)N3CCCC3)cc2)n1`, the activation was 8.6%.

`COc1cc(-c2nc(-c3ccncc3)no2)cc(OC)c1OC`: the activation was 5.3%.

In the case of `CCOC(=O)c1c(C)[nH]c(C(=O)COc2ccc3c(c2)OCO3)c1C`, the activation was 28.3%.

As for `CC(C)OC(=O)c1sc2nc3c(cc2c1N)C(=O)CCC3`, the activation is 47.6%.

Consider `O=C(O)C1CCCCC1C(=O)Nc1ccc(Cl)cc1` (stereo unspecified), for which the activation was -6.2%.

Regarding `CCC(=O)Oc1cccc(C(=O)Nc2ccc(-c3nnc(-c4ccco4)o3)cc2)c1`, the activation is 112% (active).

For `Cn1c(=O)c(C(=O)Nc2ncccn2)c(O)c2ccccc21`, the activation was 61% (active).

With `COC(=O)C1=C(C)Nc2ncnn2C1c1ccco1` (stereo unspecified), the activation is -4.4%.

In the case of `Cn1c(=O)n(CCc2ccccc2)c(=O)c2c1nc1n2CCCN1c1ccccc1`, the activation was 8.2%.

In the case of `CCCCSc1nnc(-c2ccc(C)cc2)o1`, the activation was 23.4%.

Consider `O=C(Nc1nn(Cc2ccccc2F)cc1Br)c1cccs1`, for which the activation was -5.3%.

As to `Cn1c(SCc2c(F)cccc2Cl)nnc1-c1cnccn1`, the activation was 62.8% (active).

As to `O=C(CSc1nnc(-c2cccs2)n1-c1ccccc1)NCc1ccco1`, the activation was 11.1%.

Consider `Cc1cc(NC(=O)c2cc(-c3cccs3)on2)nn1Cc1ccc(Cl)cc1`, for which the activation was 27.5%.

On to `O=C(c1ccco1)N(Cc1nc2ccccc2c(=O)[nH]1)C1CCCC1`, for which the activation is -21.9%.

On to `O=C(C1CCN(S(=O)(=O)Cc2ccccc2)CC1)N1CCCc2ccccc21`, for which the activation is 12.2%.

As to `O=C(NCCCN1CCCCCC1)c1ccc(N2CCCC2=O)cc1`, the activation is -16.9%.

`O=C(Nc1ccc(-c2nnc(-c3ccccc3)o2)cc1)c1ccc(Br)o1`: the activation was 9.1%.

In the case of `O=C(COC(=O)C12CC3CC(CC(C3)C1)C2)NCc1ccco1`, the activation was -21.1%.

In the case of `C#CC(C)(C)NC(=O)CSc1nc2c(c(=O)n(C)c(=O)n2C)n1CCCC`, the activation is 5%.

Turning to `COc1ccc(N2C(=O)C3CCCN3C2c2cccc(OC)c2)cc1` (stereo unspecified), the activation was -2.9%.

As to `Cn1nnc(NC(=O)CSc2ncn[nH]2)n1`, the activation is -7.4%.

With `O=C(O)C1OC(C(=O)O)C2C1C(F)(F)C2(F)F` (stereo unspecified), the activation was -1.8%.

Regarding `CC(=NCC1CCCO1)c1c(O)[nH]c(=O)[nH]c1=O` (stereo unspecified), the activation is 2.9%.

Take `CC(=O)c1c(N)n(C)c(=O)n(C)c1=O`: the activation was -5.2%.

For the compound `CCC(=O)NC(=Nc1nc2ccccc2s1)NC(=O)CC`, the activation is 48.7% (active).

Turning to `Cc1ccc2c(c1)N(C(=O)CCC(=O)N1CCc3ccccc3C1)CCO2`, the activation is 0.5%.

In the case of `CC(C)(C)NC(=O)Cn1nnc(-c2ccccc2Cl)n1`, the activation is 65.9% (active).

With `Cc1ccc(Cc2nc(-c3cccc(C)c3)no2)cc1`, the activation was 51.5% (active).

For `COCCCNC(=O)Cn1cc(C(=O)C2CC2)c2ccccc21`, the activation is 7.7%.

On to `Cn1c(SCC(=O)OC2CCCCC2)nnc1-c1ccc(S(=O)(=O)N2CCCC2)cc1`, for which the activation was -7.4%.

For `C#CCN1C(=O)C(O)(CC(=O)c2cc(OC)ccc2OC)c2ccccc21` (stereo unspecified), the activation is -9.4%.

On to `O=C(Cn1cc2c(n1)CCCCC2)NCCN1CCOCC1`, for which the activation was -13.6%.

For `O=C(Nc1ccc(Cl)cc1)c1ccsn1`, the activation is 59.5% (active).

`Cc1cccc(NC(=O)c2ccccc2NC(=O)C(C)(C)C)n1`: the activation was 17.7%.

As to `c1ccc(-n2ncc3c(N4CCCC4)ncnc32)cc1`, the activation is -23.2%.

As for `O=C(NCc1cn2ccsc2n1)Nc1ccc(Cl)cc1`, the activation is 10.4%.

`COc1ccc(N2CCN(C(=O)CSc3ncnc4c3cnn4-c3ccc(OC)cc3)CC2)cc1`: the activation was -12.8%.

As for `C=CCn1c(=S)[nH]c2nc3c(cc2c1=O)COC(C)(C)C3`, the activation is -9.2%.

As to `CCS(=O)(=O)n1nc(-c2ccc(OC)cc2)nc1SC`, the activation was 52.4% (active).

Take `COc1ccc(N=Cc2c(O)[nH]c3ccccc23)cc1OC`: the activation is 55.7% (active).

For the compound `O=C(c1cc(-c2ccccc2O)on1)N1CCCC1`, the activation is 18.2%.

Consider `CCCS(=O)(=O)N1CCN(C(=O)c2cccs2)CC1`, for which the activation was -4.5%.

As to `CCN(C(=O)CSc1ncn[nH]1)c1cccc2ccccc12`, the activation was -6.5%.

`CCCn1c(=O)c(-c2ccccc2)c(O)c2ccccc21`: the activation was 5.6%.

Consider `CC(=O)c1nc(N2C(=O)C3CC=C(C)CC3C2=O)sc1C` (stereo unspecified), for which the activation was 1.8%.

On to `COc1ccc(-c2nc(-c3ccccc3)no2)c(OC)c1`, for which the activation was -78.4%.

For the compound `c1ccc2c(c1)OCC(CNc1ncnc3nc[nH]c13)O2` (stereo unspecified), the activation is 20.1%.

On to `O=C(Nc1ncccn1)c1cccs1`, for which the activation is -6.7%.

Consider `O=C(NCc1ccccn1)Nc1ccc(F)cc1`, for which the activation was 28.4%.

Regarding `CCn1c(CSc2ncccn2)nnc1SCC(=O)N1c2ccccc2CC1C` (stereo unspecified), the activation was -7.8%.

Turning to `C=CCOC(=O)C1=C(C)OC(N)=C(C#N)C1c1ccc(F)cc1` (stereo unspecified), the activation was -35.4%.

Turning to `CC(=O)Nc1ccc(NC(=O)CN2CCCC(C)C2)c(Cl)c1` (stereo unspecified), the activation was 7.9%.

With `O=C(Nc1ccccc1F)c1cc(S(=O)(=O)N2CCCCC2)cs1`, the activation was 0.6%.

`COc1cc(OC)c(C(=O)Nc2ccc(N(C)C)cc2)cc1OC`: the activation is 58.1% (active).

As for `COc1ccccc1-c1cc(C(=O)N2CCCCC2)no1`, the activation is 56.5% (active).

Take `CCC(CC)c1nnc(NS(=O)(=O)Cc2ccccc2)s1`: the activation is -5.9%.

With `O=C(CSCc1cccs1)N1CCCC1`, the activation was 22.9%.

On to `COCCn1nnnc1CN1CCC(NC(=O)Nc2cccc(OC)c2)CC1`, for which the activation is -9%.

With `O=C(Nc1ccc(Oc2ccccc2)cc1)c1ccco1`, the activation is 22.9%.

For the compound `COc1cc(C2C(C#N)=C(N)Oc3n[nH]c(-c4ccccn4)c32)cc(OC)c1OC` (stereo unspecified), the activation is 7.4%.

Consider `CC(=O)OC(C(=O)NC1CCCCC1)c1ccccc1` (stereo unspecified), for which the activation was -15.4%.

Regarding `Cc1ccc(C(=O)NC2CCN(C(=O)N3CCOCC3)CC2)cc1`, the activation was -4.3%.

With `CC(C)C(c1nnnn1CCc1ccccc1)N1CCN(C(=O)c2ccco2)CC1` (stereo unspecified), the activation is -9%.

On to `COc1ccc(-n2ncc3c(N4CCc5ccccc54)ncnc32)cc1`, for which the activation was 50.3% (active).

With `CCS(=O)(=O)N1CCC(C(=O)N2CCN(c3ccccc3)CC2)CC1`, the activation was -6.6%.

In the case of `O=S(=O)(NCc1ccccn1)c1ccc(Br)s1`, the activation was -0.5%.

Regarding `CCOc1ccccc1NC(=O)Nc1cc(OC)ccc1OC`, the activation was -19.1%.

For the compound `Brc1ccc(Nc2c3c(nc4ncnn24)CCC3)cc1`, the activation is -16.4%.

In the case of `N#Cc1nc(Cc2ccccc2)oc1NCCc1ccccc1`, the activation was 54.1% (active).

With `CCc1ccc(N2CC(C(=O)NC3=NCCS3)CC2=O)cc1` (stereo unspecified), the activation was -23.3%.

Consider `COCn1c(COc2ccccc2)nc2ccccc21`, for which the activation was 53.4% (active).

As for `O=C(NCCCNC(=O)NC1CCCCC1)NC1CCCCC1`, the activation is -10.6%.

For `O=C(NCCN1CCOCC1)[C@H](Cc1ccccc1)N1C(=O)c2ccccc2C1=O`, the activation was 3.1%.

For the compound `c1ccc(Nc2nc(-c3ccncc3)cs2)nc1`, the activation was 50.9% (active).

As for `COc1ccccc1NC(=O)c1ccc(C)s1`, the activation is 48.9% (active).

In the case of `CC1CCc2sc3nc(N4CCN(CCO)CC4)n4ncnc4c3c2C1` (stereo unspecified), the activation was 12.3%.

Regarding `CCOC(=O)c1c(NC(=O)c2ccc(Br)o2)sc2c1CCCC2`, the activation was 10.7%.

As for `Cc1cccc(NC(=O)c2ccc3ccccc3n2)n1`, the activation was 83% (active).

For the compound `C=CCSc1nc2ccccc2[nH]1`, the activation was 6.3%.

Turning to `N#Cc1nc(-c2ccc(OCc3ccccc3)cc2)oc1NCCCN1CCOCC1`, the activation was 17%.

Regarding `O=C(CN1CCOCC1)N1CCCc2c1c(=O)oc1ccc(OCc3ccccc3)cc21`, the activation is -15.9%.

In the case of `COc1ccc(CCNC(=O)CN2CCC(n3nnc4cc(F)ccc43)CC2)cc1OC`, the activation is -11.2%.
